Screens deposited in PubChem by National Center for Advancing Translational Sciences (NCATS).
D3 antag = antagonists of human D3 dopamine receptor; P35462; hit rate 2.5% among 360,000; max response, negative = inhibition, %; D3R cells, DiscoveRx beta-arrestin luminescence, antagonist mode; stronger effect = lower value; in the data active means max response below about -50%; inconclusive means no clear call, values can overlap the other calls; further: on the % scale 0 is the no-effect control and ±100 the full control effect
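Cells plated overnight at 1500 cells/well, then exposed to library compounds with dopamine controls for 90 minutes at 37 degrees C. DiscoveRx reagent added for 30–60 minutes at room temperature; luminescence read, quantitative HTS format.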
D1 ag = human D1 receptor agonism. P21728. HEK293 T-REx D1 cells, calcium flux, agonist mode. activation, % at 2 µM. hit rate 1% among 360,000; in the data active means activation above about 30%; further: 0% is about no effect
Target sequence (P21728 whole entry, looked up): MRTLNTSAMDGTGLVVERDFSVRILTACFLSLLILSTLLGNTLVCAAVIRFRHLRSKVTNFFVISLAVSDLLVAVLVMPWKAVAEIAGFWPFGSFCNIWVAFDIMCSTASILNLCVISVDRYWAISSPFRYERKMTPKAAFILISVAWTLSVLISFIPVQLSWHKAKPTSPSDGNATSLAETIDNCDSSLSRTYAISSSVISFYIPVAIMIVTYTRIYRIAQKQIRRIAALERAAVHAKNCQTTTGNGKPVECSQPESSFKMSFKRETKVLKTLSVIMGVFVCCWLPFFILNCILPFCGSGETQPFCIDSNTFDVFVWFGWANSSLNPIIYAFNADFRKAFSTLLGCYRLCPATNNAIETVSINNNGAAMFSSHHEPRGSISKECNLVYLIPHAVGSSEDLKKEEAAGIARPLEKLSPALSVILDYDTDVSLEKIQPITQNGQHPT
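Tetracycline-induced HEK293 TREx D1 cells, force-coupled to calcium signalling, were dye-loaded with a no-wash calcium kit. Compound was pin-added after a 10 s baseline. Fluorescence was read kinetically at 1 cycle/s for 180 s, with calcium rises flagged as agonism.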
DRD3 agonist = D3 dopamine receptor (human) agonism; P35462; hit rate 0.58% among 410,000; D3R DiscoveRx beta-arrestin cells, luminescence, 90 min; AID 652048; max activation, %; in the data active means max activation above about 30%; further: 0% is about no effect
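Agonist-mode cell screen: cells plated at 1500/well and incubated overnight at 37 °C, then exposed to library compounds for 90 min at 37 °C. Detection reagent was added for 30–60 min at room temperature, and luminescence was read.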
D1 antag = blocks dopamine activation of the human D1 receptor. AID 504652. activity change, negative = inhibition, % at 10 µM. HEK293 TREx D1 cells, calcium flux, dopamine EC80; stronger effect = lower value. hit rate 3.2% among 360,000. P21728; in the data active means activity change below about -30%; further: on the % scale 0 is the no-effect control and ±100 the full control effect
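Antagonism measured as reduced calcium response to an EC80 dopamine addition following 180 s compound pre-read; cells were inducible HEK293 Trex D1 plated overnight at 30 C, read kinetically at 1 cycle/sec.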
D1 PAM = enhances dopamine response at the human D1 receptor; HEK293 TREx D1 cells, calcium flux, dopamine EC20 potentiation; hit rate 0.036% among 360,000; P21728; potentiation, % at 10 µM; in the data active means potentiation above about 30%; further: 0% is about no effect
* hit, by the source's call; ? = inconclusive; nt = no result given; ! = a repeat was not active. In the library only some 6.1% were active in any assay of this set; here they are far more common.

SMILES	D3 antag	D1 ag	DRD3 agonist	D1 antag	D1 PAM
CCc1ccc(OCC(=O)NCC(c2ccc(OC)cc2)N2CCOCC2)cc1 (stereo unspecified)	nt	-2	-39	6	0
COC(=O)C1(c2ccccc2)NC(c2ccc(O)cc2)C2C(=O)N(c3ccc4c(c3)OCO4)C(=O)C21 (stereo unspecified)	-18	0	-5	-56*	-5
CC(=O)c1ccc(NC(=S)N2CCC(Cc3ccccc3)CC2)cc1	-7	10	-9	-35*	-10
COc1ccc(-c2cc3c(=O)n(CC(=O)NCCCN4CCN(Cc5ccccc5)CC4)ncn3n2)cc1	-67*	4	-15	1	0
CC(NC(=O)c1cccs1)c1nnc(SCc2ccc(Cl)cc2Cl)n1C (stereo unspecified)	4	-1	-4	13	1
CC1CCN(C2CCN(C(=O)c3ccccc3F)CC2)CC1	5	0	-6	-82*	-2
CCOC(=O)c1c(C)nc2c(c1-c1ccccc1)C(=O)c1ccccc1-2	42	1	41*	1	1
Cc1c(Cc2c(C)n(C)n(-c3ccccc3)c2=O)c(=O)n(-c2ccccc2)n1C	1	1	2	5	3
COC(=O)c1cc(CNC(=O)c2ccccc2Cl)ccc1OC	9	3	0	-30*	1
CCc1ccc(/C=N/Nc2ncnc3nc[nH]c23)cc1	3	3	6	7	3
N#Cc1ccccc1S(=O)(=O)N1CCN(C(=O)[C@H](Cc2ccccc2)NC(=O)c2ccco2)CC1	?	0	4	-34*	-10
CC(C)CCNC(=O)c1ccc2c(c1)N(C)C(=O)c1ccccc1S2	-72*	4	-14	16	-6
COc1ccc(C(=O)NNC(=O)C2CCCO2)cc1 (stereo unspecified)	7	0	0	-31*	-3
Cn1nc(-c2ccccc2F)c2cc(C(=O)N3CCN(c4ccc(F)cc4)CC3)sc21	nt	3	15	8	1
CCCOc1ccc(CNC(=O)C(C)n2nc(C)n3c(cc4occc43)c2=O)cc1 (stereo unspecified)	nt	0	4	10	2
COC(=O)c1nn(-c2ccccc2)c(=O)cc1O	5	1	0	5	1
Cc1c2cnn(CC(=O)Nc3c(F)c(F)cc(F)c3F)c(=O)c2c(C)n1Cc1ccc(F)cc1	nt	3	nt	4	3
CCN1CCN(CC(=O)c2c[nH]c3ccccc23)CC1	-19	5	-5	-5	-4
Cc1ccc(S(=O)(=O)c2c(O)cc(C)c(NS(=O)(=O)c3ccc(Br)cc3)c2C)cc1	nt	2	-13	14	-3
Cn1nc(C(=O)NCc2ccccc2Cl)c2c1-c1ccccc1S(=O)(=O)C2	3	3	3	-31*!	1
COc1ccccc1OCCSc1nc(N)cc(N)n1	5	0	0	-84*	-9
O=C(NCc1ccc(Cl)cc1)c1ccc(OCC2CCCO2)cc1 (stereo unspecified)	1	4	4	-14	-5
Nc1nc(NCc2ccco2)nc(N2CCN(Cc3ccccc3)CC2)c1[N+](=O)[O-]	-79*	1	-14	-9	-6
COc1ccccc1C1CC(=O)Nc2cc3c(cc21)OCCO3 (stereo unspecified)	20	-1	15	19	-4
CCN(CC1CCCN(CCc2cccc(F)c2)C1)C(=O)c1ccoc1C (stereo unspecified)	-51*	nt	-5	nt	nt
SMILES	D3 antag	D1 ag	DRD3 agonist	D1 antag	D1 PAM
Cc1cc(N2C(=O)C(O)=C(C(=O)c3cccs3)C2c2cccc(O)c2)no1 (stereo unspecified)	10	2	0	6	3
Clc1ccccc1OCc1nn[nH]n1	-13	4	6	9	2
O=C(N/N=C/c1cc([N+](=O)[O-])ccc1Cl)c1cc(-c2ccccc2)nc2ccccc12	24	1	1	-47*	-8
Cc1cc(-c2nnc3n2N=C(C(C)(C)C)CS3)n[nH]1	-52*	1	-7	-8	-7
COc1cc(NC(=O)CC2C(=O)N(c3cccc(C)c3)C(=O)N2Cc2ccco2)cc(OC)c1 (stereo unspecified)	nt	0	62*	-14	2
CCOC(=O)c1sc(N(Cc2ccccc2)C(=O)CCl)nc1C	-7	8	12	-1	-4
O=C(CCCN1C(=O)c2cccnc2Oc2ccc(Cl)cc21)NCc1ccccc1F	nt	-2	-17	19	2
CC(C)c1ccccc1OCCCCCNCCO	-52*	93*	-21	-8	-8
CCOC(=O)C1CCN(Cc2ccc(F)c(F)c2)CC1	?	0	-30	4	-4
Cc1cc(Cl)ccc1NC(=O)CCS(=O)(=O)c1ccc2c(c1)CC(C)N2C(=O)C1CC1 (stereo unspecified)	nt	14	0	-30	-4
Cc1csc2nc(COc3ccccc3NC(=O)c3ccccc3Cl)cc(=O)n12	nt	3	1	-3	-2
COc1ccc(NC(=O)Nc2cccc(OC)c2)cc1	10	nt	-6	nt	nt
CCO/N=C(\C)c1c(O)cc(C(C)C)n(-c2ccccc2)c1=O	-13	1	-14	-36*	-4
CC(=NNC(=S)Nc1ccc(C)cc1)c1ccccn1	-50*	nt	4	nt	nt
C#CCOCCOCCOCCNc1nc(N2CCN(C(=O)CCCCCCCCCCNC(=O)[C@H](CCCCN)n3cc(CCO)nn3)CC2)nc(N2CCN(C(=O)CCCCCCCCCCNC(=O)[C@H](CCCCN)n3cc(CCCC(=O)O)nn3)CC2)n1	-9	18	-9	-6	-6
CCn1cc(S(=O)(=O)c2ccc(C)cc2)c(=O)c2cc(F)c(N3CCCCCC3)cc21	nt	3	4	-8	0
CC(C)CC1OC(C(C)C)Cc2[nH]c(=S)[nH]c(=O)c21 (stereo unspecified)	-51*	nt	-4	nt	nt
Cc1[nH]c2ccccc2c1SCCNC(=O)c1ccc(F)cc1	nt	0	-9	-34*	-1
COC(=O)c1c(-c2ccsc2)sc2ccc(-c3cc(OC)c(OC)c(OC)c3)cc12	49	nt	53*	nt	nt
Cc1ccc(-n2ncc(C(=O)NCc3ccccc3)c2C2CCN(C(=O)OC(C)(C)C)CC2)cc1	nt	0	-3	3	-5
C=CCc1ccccc1OCc1nc2ccc(C)cc2[nH]1	nt	21	5	-37*	-2
NC(=O)c1ccsc1NC(=O)COC(=O)Cc1c[nH]c2ccccc12	10	14	22	-34*	-10
CCOC(=O)c1sc(NC(=O)c2cccc(S(=O)(=O)N3CCN(C)CC3)c2)cc1C	-29	15	0	-35*	-5
CCOC(=O)c1ccccc1NC(=O)c1c(-c2ccccc2)noc1C	nt	32*	10	-10	-6
CCCCNc1c(-c2ccc(Sc3ccc(OC)cc3)cc2)nc2cc(C)ccn12	0	nt	56*	nt	nt
Cc1ccc(NC(=O)c2ccccc2NS(=O)(=O)c2ccc(Cl)s2)cc1S(=O)(=O)N1CCOCC1	-17	34*	-5	-50*	-6
O=C(O)c1cccc(N2C(=O)c3ccc4c5c(ccc(c35)C2=O)C(=O)N(c2cccc(C(=O)O)c2)C4=O)c1	-107*	1	-38	-6	3
